Data taken from PubChem BioAssay.
Calls of active or inactive are those of the source.

How the values were obtained:
[1] = binders of probe aFSTL3 on microarray, primary screen, stem cell growth factor project, biochemical, small-molecule microarray, fluorescence 635/667 (AID 1064); conditions: higher = more signal;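 further: measures binding of the biotinylated anti-FSTL3 antibody to printed compounds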
[2] = binders from COS7 lysate, DM2A8 probe, primary screen, torsin A project, cell lysate, small-molecule microarray, fluorescence 635/667 (AID 1065); conditions: higher = more signal, COS7 lysate expressing mutant human TOR1A
[3] = binders of probe aFGF2 on microarray, primary screen, stem cell growth factor project, biochemical, small-molecule microarray, fluorescence 635/667 (AID 1067); conditions: higher = more signal;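 further: measures binding of biotinylated aFGF2 protein to printed compounds on slides; z-score merges feature fluorescence and signal-to-noise across triplicate slides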
[4] = binders of probe aFGF10 on microarray, primary screen, stem cell growth factor project, biochemical, small-molecule microarray, fluorescence 635/667 (AID 1071); conditions: higher = more signal;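 further: score merges 667 nm spot intensity and signal to noise from triplicate slides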
[5] = target: Neurogenic locus notch homolog protein 2 (Homo sapiens) (UniProt Q04721); assay: Notch2 binders on small-molecule microarrays, primary screen, biochemical, small-molecule microarray, 635 nm fluorescence, stem cell growth factors (AID 1073); conditions: Notch2 binding, higher = more signal
[6] = target: Pro-neuregulin-1, membrane-bound isoform (Homo sapiens) (UniProt Q02297); assay: NRG1 binders on small-molecule microarrays, primary screen, psychiatric disease protein project, biochemical, small-molecule microarray, fluorescence 635/667 (AID 1075); conditions: NRG1 binding, 635 nm fluorescence, higher = more signal;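 further: score combines 667 nm spot fluorescence with signal to noise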
Pro-neuregulin-1, membrane-bound isoform (Homo sapiens), sequence (Q02297 whole entry, looked up, the tested form may be a part, canonical isoform): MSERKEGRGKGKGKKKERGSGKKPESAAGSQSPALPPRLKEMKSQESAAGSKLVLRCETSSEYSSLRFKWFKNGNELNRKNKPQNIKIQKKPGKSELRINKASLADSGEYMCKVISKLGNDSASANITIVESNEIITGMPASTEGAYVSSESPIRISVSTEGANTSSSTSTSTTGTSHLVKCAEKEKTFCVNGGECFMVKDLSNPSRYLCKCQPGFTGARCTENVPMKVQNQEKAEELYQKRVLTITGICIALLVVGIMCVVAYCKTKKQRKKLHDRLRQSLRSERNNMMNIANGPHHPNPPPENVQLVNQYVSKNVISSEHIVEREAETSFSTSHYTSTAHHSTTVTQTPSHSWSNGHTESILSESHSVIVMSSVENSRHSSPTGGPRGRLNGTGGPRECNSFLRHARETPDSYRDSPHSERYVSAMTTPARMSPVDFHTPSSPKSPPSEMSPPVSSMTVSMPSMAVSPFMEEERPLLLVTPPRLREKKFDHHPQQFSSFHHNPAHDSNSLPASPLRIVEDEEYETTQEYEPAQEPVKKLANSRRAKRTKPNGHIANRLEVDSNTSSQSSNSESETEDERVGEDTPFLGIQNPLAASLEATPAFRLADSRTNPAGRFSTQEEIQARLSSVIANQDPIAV

[7] = system: Neuregulin-1 EGF-like domain; assay: binders of neuregulin-1 EGF-like domain, primary screen, biochemical, small-molecule microarray, 635 nm fluorescence (AID 1081); conditions: small-molecule microarray binding, higher = more signal;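 further: binding of the protein to compounds printed on small-molecule microarray slides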
[8] = FRG1 promoter luciferase signal modulators, primary screen, FRG1 inhibition for FSHD, cell-based, C2C12 myotubes, firefly/Renilla luciferase, luminescence (AID 1084); conditions: higher = more signal, called active from +8 up or from −8 down
[9] = binders of probe aFST on microarray, primary screen, stem cell growth factor project, biochemical, small-molecule microarray, fluorescence 635/667 (AID 1086); conditions: higher = more signal;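 further: score merges 667 nm fluorescence with signal-to-noise of each printed compound spot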
[10] = binders of probe aHhip on microarray, primary screen, stem cell growth factor project, biochemical, small-molecule microarray, fluorescence 635/667 (AID 1087); conditions: higher = more signal;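 further: score merges spot fluorescence at 667nm with spot signal to noise ratio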
[11] = system: PRMT1 (protein arginine N-methyltransferase 1); assay: PRMT1 binders on small-molecule microarrays, primary screen, biochemical, small-molecule microarray, 635 nm fluorescence (AID 1088); conditions: small-molecule microarray binding, higher = more signal;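 further: binding of Prmt1 protein to compounds spotted on small-molecule microarray slides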
[12] = yeast growth modulation, basal conditions, primary screen, YJM789 clinical isolate, OD600, 24 h (AID 1089);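 further: growth of clinical yeast isolate S. cerevisiae YJM 789 seeded 1000 cells per well; test concentration not given here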; conditions: S. cerevisiae YJM789 growth, higher = more signal, called active from +8 up or from −8 down
[13] = fission yeast growth modulation, primary screen, strain 972, OD600, 24 h, no modulator (AID 1090);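 further: basal condition with compound alone and no growth modifier present; test concentration not given here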; conditions: S. pombe 972 growth, higher = more signal, called active from +8 up or from −8 down
[14] = S. cerevisiae growth modulation with rapamycin, primary screen, strain BY4716, OD600, 96 h (AID 1091); conditions: higher = more signal, called active from +8 up or from −8 down; further: test concentration not given here
[15] = target: Torsin-1A-interacting protein 2 (Homo sapiens) (UniProt Q8NFQ8); assay: LULL1 binders on small-molecule microarray, primary screen, cell lysate, human LULL1 lysate, 635/667 nm fluorescence (AID 1092); conditions: hLULL1 lysate binding, 635 nm fluorescence, higher = more signal;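 further: probe is lysate of COS7 cells overexpressing human LULL1; score merges per-feature 667 nm fluorescence with signal-to-noise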
Torsin-1A-interacting protein 2 (Homo sapiens), sequence (Q8NFQ8 whole entry, looked up): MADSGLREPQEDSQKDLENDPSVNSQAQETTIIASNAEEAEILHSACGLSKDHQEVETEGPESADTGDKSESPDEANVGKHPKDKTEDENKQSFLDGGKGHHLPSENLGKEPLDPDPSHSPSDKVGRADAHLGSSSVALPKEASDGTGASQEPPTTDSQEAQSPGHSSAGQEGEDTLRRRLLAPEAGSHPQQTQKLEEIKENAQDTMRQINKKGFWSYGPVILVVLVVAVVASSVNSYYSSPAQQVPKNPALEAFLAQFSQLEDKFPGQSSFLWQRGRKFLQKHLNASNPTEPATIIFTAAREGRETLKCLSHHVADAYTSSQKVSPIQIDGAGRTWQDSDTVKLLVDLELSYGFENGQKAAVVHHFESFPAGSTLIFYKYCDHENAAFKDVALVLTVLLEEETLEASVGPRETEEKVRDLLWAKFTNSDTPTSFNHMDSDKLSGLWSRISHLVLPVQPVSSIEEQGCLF

[16] = E. coli growth modulation, two-sided OD650, primary screen, E. coli filamentation project, strain DRC41, 24 h (AID 1093); conditions: OD650, 24 h, higher = more signal, called active from +8 up or from −8 down;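 further: MC1000 strain lacking acrAB efflux and sulA so SOS filamentation is blocked; test concentration not given here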
[17] = small-molecule microarray binders of probe aLefty2, primary screen, biochemical, biotinylated probe, 635/667 nm fluorescence (AID 1094); conditions: higher = more signal;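 further: score merges spot fluorescence near 667 nm with spot signal-to-noise ratio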
[18] = system: Noggin (protein binding on small-molecule microarray); assay: Noggin binders on small-molecule microarray, primary screen, biochemical, 635/667 nm fluorescence (AID 1095); conditions: 635 nm fluorescence, higher = more signal;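 further: score merges 667 nm feature fluorescence with signal to noise over triplicate slides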
[19] = target: Neurogenic locus notch homolog protein 3 (Homo sapiens) (UniProt Q9UM47); assay: NOTCH3 binders on small-molecule microarray, primary screen, biochemical, 635/667 nm fluorescence (AID 1096); conditions: NOTCH3 binding, 635 nm fluorescence, higher = more signal
Neurogenic locus notch homolog protein 3 (Homo sapiens), sequence (Q9UM47 whole entry, looked up): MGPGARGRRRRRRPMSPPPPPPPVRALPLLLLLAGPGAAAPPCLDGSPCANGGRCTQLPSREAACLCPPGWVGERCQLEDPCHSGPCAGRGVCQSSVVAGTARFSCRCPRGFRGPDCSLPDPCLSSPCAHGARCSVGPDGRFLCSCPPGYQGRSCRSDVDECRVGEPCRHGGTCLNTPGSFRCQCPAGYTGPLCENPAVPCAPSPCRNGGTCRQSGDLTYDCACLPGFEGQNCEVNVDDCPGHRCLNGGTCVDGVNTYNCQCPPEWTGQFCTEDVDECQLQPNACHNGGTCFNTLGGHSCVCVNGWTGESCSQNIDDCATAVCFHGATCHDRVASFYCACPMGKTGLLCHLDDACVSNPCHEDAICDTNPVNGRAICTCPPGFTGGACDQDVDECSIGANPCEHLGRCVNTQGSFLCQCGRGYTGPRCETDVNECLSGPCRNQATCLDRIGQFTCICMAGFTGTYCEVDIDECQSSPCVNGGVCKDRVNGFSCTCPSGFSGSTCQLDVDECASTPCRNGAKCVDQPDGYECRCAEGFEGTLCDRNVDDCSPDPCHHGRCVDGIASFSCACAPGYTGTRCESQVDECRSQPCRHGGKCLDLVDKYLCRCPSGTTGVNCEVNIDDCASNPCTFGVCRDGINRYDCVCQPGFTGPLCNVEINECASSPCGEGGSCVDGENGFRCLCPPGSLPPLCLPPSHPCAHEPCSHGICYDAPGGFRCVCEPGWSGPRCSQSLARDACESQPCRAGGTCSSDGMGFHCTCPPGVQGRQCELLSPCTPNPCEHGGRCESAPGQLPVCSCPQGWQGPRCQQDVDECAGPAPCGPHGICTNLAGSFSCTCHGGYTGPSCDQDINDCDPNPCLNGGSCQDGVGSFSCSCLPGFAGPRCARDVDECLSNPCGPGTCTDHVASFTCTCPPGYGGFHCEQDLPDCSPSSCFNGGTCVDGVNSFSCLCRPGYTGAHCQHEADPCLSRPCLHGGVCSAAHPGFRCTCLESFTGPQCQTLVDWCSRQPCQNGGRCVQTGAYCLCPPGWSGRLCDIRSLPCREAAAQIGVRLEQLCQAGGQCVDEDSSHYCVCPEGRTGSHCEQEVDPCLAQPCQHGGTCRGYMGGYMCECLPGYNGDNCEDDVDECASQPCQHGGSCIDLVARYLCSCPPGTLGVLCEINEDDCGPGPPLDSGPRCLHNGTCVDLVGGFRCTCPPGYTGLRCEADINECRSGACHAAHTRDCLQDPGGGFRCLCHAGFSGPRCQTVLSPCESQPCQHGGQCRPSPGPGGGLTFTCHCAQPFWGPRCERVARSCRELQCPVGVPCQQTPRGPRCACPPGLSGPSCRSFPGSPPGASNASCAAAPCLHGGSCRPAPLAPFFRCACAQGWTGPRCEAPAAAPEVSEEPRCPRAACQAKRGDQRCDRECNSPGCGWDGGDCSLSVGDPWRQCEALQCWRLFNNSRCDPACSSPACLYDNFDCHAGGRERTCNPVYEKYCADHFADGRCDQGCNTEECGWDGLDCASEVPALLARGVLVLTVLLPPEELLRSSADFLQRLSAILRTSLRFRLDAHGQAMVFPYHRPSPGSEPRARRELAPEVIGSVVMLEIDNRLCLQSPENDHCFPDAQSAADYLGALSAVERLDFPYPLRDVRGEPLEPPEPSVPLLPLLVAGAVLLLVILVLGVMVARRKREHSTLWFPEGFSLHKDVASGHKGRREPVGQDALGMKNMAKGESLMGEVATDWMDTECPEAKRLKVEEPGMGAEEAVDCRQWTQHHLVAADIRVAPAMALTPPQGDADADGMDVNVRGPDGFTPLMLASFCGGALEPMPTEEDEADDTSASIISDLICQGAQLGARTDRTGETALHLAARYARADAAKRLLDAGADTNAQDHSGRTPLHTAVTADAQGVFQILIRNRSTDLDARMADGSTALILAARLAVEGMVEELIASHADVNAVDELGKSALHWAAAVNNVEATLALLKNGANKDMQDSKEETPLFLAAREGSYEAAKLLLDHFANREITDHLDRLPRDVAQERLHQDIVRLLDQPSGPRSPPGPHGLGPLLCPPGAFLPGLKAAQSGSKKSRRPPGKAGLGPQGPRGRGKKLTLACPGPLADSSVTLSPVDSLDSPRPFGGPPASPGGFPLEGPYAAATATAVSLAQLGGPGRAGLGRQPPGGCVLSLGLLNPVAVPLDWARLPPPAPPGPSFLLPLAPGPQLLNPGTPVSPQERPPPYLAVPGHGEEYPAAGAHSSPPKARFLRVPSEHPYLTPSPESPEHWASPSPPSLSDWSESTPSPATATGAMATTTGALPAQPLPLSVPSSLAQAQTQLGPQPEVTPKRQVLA

[20] = small-molecule microarray binders of probe aEGFR, primary screen, biochemical, biotinylated probe, 635/667 nm fluorescence (AID 1097); conditions: higher = more signal;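 further: probe is a biotinylated anti-EGFR antibody binding compounds printed on slides; score combines fluorescence near 667 nm and signal to noise of each spot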

CCOC(=O)NN=C1C[C@@H](O)[C@@H](O)[C@@H]2[C@@H]3C(=O)N([C@@H](C)c4ccccc4)C(=O)[C@@H]3CC[C@H]12
composite z-score [1]: -0.322 | composite z-score [2]: -0.0183 | composite z-score [3]: -0.085 | composite z-score [4]: 0.321 | composite z-score [5]: 0.453 | composite z-score [6]: -0.0718 | composite z-score [7]: 0.0602 | z-score [8]: -0.223 (inactive) | composite z-score [9]: 0.252 | composite z-score [10]: 0.138 | composite z-score [11]: 0.215 | z-score [12]: -0.612 (inactive) | z-score [13]: 0.366 (inactive) | z-score [14]: -0.222 (inactive) | composite z-score [15]: 0.261 | z-score [16]: 0.352 (inactive) | composite z-score [17]: -0.0458 | composite z-score [18]: 0.264 | composite z-score [19]: 0.507 | composite z-score [20]: 0.0122

COC(=O)[C@@H]1CC[C@H](C)[C@@H](c2ccc(C)cc2)N1C(=O)c1ccc(C=NO[C@@H](C)c2cn([C@H](CO)Cc3ccccc3)nn2)cc1
composite z-score [1]: -0.612 | composite z-score [2]: -0.0378 | composite z-score [3]: -0.0943 | composite z-score [4]: 0.496 | composite z-score [5]: 1.11 | composite z-score [6]: 0.327 | composite z-score [7]: 0.477 | z-score [8]: -3.25 (inactive) | composite z-score [9]: 0.517 | composite z-score [10]: 0.25 | composite z-score [11]: 1.44 | z-score [12]: 0.76 (inactive) | z-score [13]: 0.249 (inactive) | z-score [14]: 1.25 (inactive) | composite z-score [15]: 1.57 | z-score [16]: 1.35 (inactive) | composite z-score [17]: -0.126 | composite z-score [18]: 1.19 | composite z-score [19]: 1.1 | composite z-score [20]: 0.24

CCOC(=O)[C@H](Cc1ccccc1)NC(=O)CCC1CC(OC(=O)NCc2ccc3c(c2)OCO3)CC2(CCCC(COC(=O)NCCC(C)C)O2)O1 (stereo not given in full)
composite z-score [1]: -0.545 | composite z-score [2]: 0.107 | composite z-score [3]: -0.0193 | composite z-score [4]: 0.755 | composite z-score [5]: 0.523 | composite z-score [6]: 1.41 | composite z-score [7]: 1.06 | z-score [8]: 0.548 (inactive) | composite z-score [9]: 0.169 | composite z-score [10]: 0.268 | composite z-score [11]: 1.54 | z-score [12]: 0.648 (inactive) | z-score [13]: -0.29 (inactive) | z-score [14]: -0.2 (inactive) | composite z-score [15]: 1.95 | z-score [16]: -0.167 (inactive) | composite z-score [17]: 0.0224 | composite z-score [18]: 0.614 | composite z-score [19]: 0.671 | composite z-score [20]: -0.068

C#CCCCON=C1C[C@@H](O)[C@@H](O)[C@@H]2[C@@H]3C(=O)N(C(C)(C)C)C(=O)[C@@H]3CC[C@H]12
composite z-score [1]: 1.86 | composite z-score [2]: 1.01 | composite z-score [3]: -0.0245 | composite z-score [4]: -0.104 | composite z-score [5]: 0.162 | composite z-score [6]: -0.431 | composite z-score [7]: -0.58 | z-score [8]: -0.247 (inactive) | composite z-score [9]: 0.774 | composite z-score [10]: -0.122 | composite z-score [11]: -0.872 | z-score [12]: -0.234 (inactive) | z-score [13]: -0.401 (inactive) | z-score [14]: -0.0894 (inactive) | composite z-score [15]: -0.0077 | z-score [16]: 0.216 (inactive) | composite z-score [17]: 0.599 | composite z-score [18]: -0.532 | composite z-score [19]: -0.326 | composite z-score [20]: 0.113

CCOC(=O)[C@H](CC(C)C)NC(=O)CCC1CC(OC(=O)NCCc2ccc(F)cc2)CC2(CCCC(COC(=O)NCCc3ccccc3OC)O2)O1 (stereo not given in full)
composite z-score [1]: -0.329 | composite z-score [2]: 0.0726 | composite z-score [3]: -0.0806 | composite z-score [4]: 0.363 | composite z-score [5]: 0.41 | composite z-score [6]: 1.08 | composite z-score [7]: 0.577 | z-score [8]: 0.617 (inactive) | composite z-score [9]: 0.216 | composite z-score [10]: -0.134 | composite z-score [11]: 1.15 | z-score [12]: 0.217 (inactive) | z-score [13]: 1.02 (inactive) | z-score [14]: 0.471 (inactive) | composite z-score [15]: 1.73 | z-score [16]: -0.0351 (inactive) | composite z-score [17]: -0.19 | composite z-score [18]: 0.718 | composite z-score [19]: 1.12 | composite z-score [20]: 0.0004
